Compounds without any hit were thinned out: in the full panel of roughly 83,000, 20% have a hit.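 Assay: single dose, 48 h. Readout: percent growth (0 = no net growth; negative = cell death). Active: <10.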 Unmarked numbers belong to inactive results. The source made the active and inactive calls.

This assay has as its system MOLT-4 leukemia. Briefly: NCI-60 one-dose screen, 48 h (100 = growth as untreated, 0 = no growth, -100 = all killed). Conditions: 10 µM. On the procedure: Growth inhibition of the MOLT-4 human tumor cell line is measured as a screen for anti-cancer activity. Cells are grown in 96 well plates and exposed to the test compound for 48 hours. Compounds are tested at a single concentration, which is 10^-5 M for most compounds. The reported endpoint is percent growth (GI% or GIPRCNT), where numbers from 0 - 100% represent growth inhibition, and numbers from -100% - 0 represent cell death. For example, a value of 40 represents 60% growth inhibition. A value of 0 means no net growth occurred over the course of the experiment. A value of -40 indicates 40% of cells at the beginning of the experiment died by the end of the experiment. A value of -100 means all cells are dead at the end of the experiment.
NCI-60 Human Tumor Cell Lines Screen was performed using the standard one-dose NCI protocol, which is described in more detail at https://dtp.cancer.gov/discovery_development/nci-60/default.htm.
Compounds with GIPRCNT values below 10 were considered active. Activity score was based on GIPRCNT using the following formula: […]
Score is 0 for GIPRCNT values of 100 or above, 50 for GIPRCNT values of 0, and 100 for GIPRCNT values of -100.
Regarding `ClCCN(CCCl)c1ccc(/C=C\c2ccnc3ccccc23)cc1`, the growth was 69.8%.
Under `CC12CCC(=O)C=C1CCC1C2CCC2(C)C(C(=O)COC(=O)Cc3ccc(N(CCCl)CCCl)cc3)CCC12` (stereo not given) stands 49.5%.
Under `C[As](=O)(O)c1ccc(C(=O)O)cc1` stands 110%.
Take `CN(C)P1(N(C)C)=NP(N(C)C)(N(C)C)=NP(N(C)C)(N(C)C)=N1`: the growth is 102%.
Under `CCCCCCCCCCCCOc1ccc(C(=O)Oc2ccc(CSP3(=O)OCC4OC(n5cnc6c(N)ncnc65)C(F)C4OP(=O)(O)OCC4OC(n5ccc(=O)[nH]c5=O)C(F)C4O3)cc2)cc1` (stereo not given) stands 68.3%; under `COc1ccc(C(=O)c2ccc([As]=O)cc2)cc1` (stereo not given), -24.5% (active).
`NCCc1cc(O)c(O)cc1O`: the growth is 86.5%.
Regarding `COc1ccc(C2=NN(c3ccccc3)C(c3sc(N(CCCl)CCCl)nc3Cl)C2)cc1` (stereo not given), the growth was 67.5%.
Under `CCC(CO)NC1CCCCC1` (stereo not given) stands 88%; under `CC(=O)N(C)C1=Nc2ccc(Cl)cc2C(c2ccccc2)=[N+]([O-])C1`, 101%; under `O=C(NCc1ccc([N+](=O)[O-])cc1)Nc1ccc(S(=O)(=O)F)cc1`, 87.3%.
Next, `O=C1NC(=O)C(=Cc2cn(Cc3ccccc3)c3ccccc23)C(=O)N1`: 132%; `C[C@]12CC[C@@H]3c4ccc(OC(=O)Cc5ccc(N(CCCl)CCCl)cc5)cc4CC[C@H]3[C@@H]1CC[C@@H]2OC(=O)Cc1ccc(N(CCCl)CCCl)cc1`: 104%; `O=C1NC(=O)C(Cc2ccccc2)(Cc2ccccc2)C(=O)N1`: 100%.
Next, `O=C(O)c1[nH]c(=O)[nH]c(=O)c1F`: 49.7%.
On to `CCOCC1(CCc2ccccc2)C(=O)NC(=S)NC1=O`, for which the growth is 91.8%.
Under `CC(/C=N/N=C(N)N)=N/N=C(N)N` stands 101%; under `N#[N+]c1nc2nc(N)[nH]c(=O)c2[nH]1`, 103%; under `CC1(C)N=C(N)N=C(N)N1c1ccc(CCCCc2ccc(S(=O)(=O)F)cc2)c(Cl)c1`, 18.2%.
For the molecule `CC(C)CCC1(CCO)C(=O)NC(=S)NC1=O`, the growth was 113%.
As to `ClCCN(CCCl)C(c1ccccc1)c1ccc(Cl)cc1` (stereo not given), the growth was -3.35% (active).
Next, `N#C[Se]CCN1C(=O)C2C(C1=O)[C@H]1C=C[C@@H]2S1` (stereo not given in full): 4.47% (active).
Next, `Oc1ccc(Br)cc1CN1CCN(Cc2ccc(Cl)cc2)CC1`: 56.1%.
Under `S=P(N1CCCCCC1)(N1CC1)N1CC1` stands 33.4%; under `C[C@]12CCC(=O)CC1CC[C@@H]1C2CC[C@@]2(C)C1CC[C@@H]2OC(=O)CC[Se][Se]CCC(=O)O[C@H]1CCC2[C@@H]3CCC4CC(=O)CC[C@]4(C)C3CC[C@@]21C` (stereo not given in full), 90.1%; under `CCCCNCCc1ccccn1`, 97.5%.
`O=[N+]([O-])c1ccccc1N1CCNCC1`: the growth is 103%.
Next, `Oc1c(Br)cc(Br)cc1Br.[Cu+2]`: 92.1%; `C1CNC2CCCC2C1` (stereo not given): 116%; `Cc1cc(C)nc(C)c1.[Cl][Hg][Cl]`: 92%.
Next, `C/C(=N/OC(=O)N(C)C)c1ccc(Cl)cc1Cl`: 90%; `CC(=O)[O][Hg][c]1nc2c(c(=O)n(C)c(=O)n2C)n1C`: 100%.
Next, `COc1ccc(CN2CCN(Cc3ccccc3)CC2)c(O)c1`: 83.7%; `CC(=O)OC1CCC2(C)C(=CCC3C4CC(CN5CC5)C(=O)C4(C)CCC32)C1` (stereo not given): 15.6%; `Cc1cc(CCl)c(C)cc1CCl`: 29.7%.
In the case of `O=C(CI)Nc1ccc(Br)cc1`, the growth was -28.4% (active).
As to `CNC(=O)Oc1ccccc1-c1ccccc1`, the growth is 96%.
Under `CC[C@]12C=CCN3CC[C@@]4(c5ccc(OC)cc5N(C)[C@H]4[C@@](O)(C(=O)OC)[C@@H]1OC(=O)CCCN1CCN(CCCC(=O)O[C@@H]4[C@]5(CC)C=CCN6CC[C@@]7(c8ccc(OC)cc8N(C)[C@H]7[C@@]4(O)C(=O)OC)[C@@H]65)CC1)[C@@H]32` stands -62.9% (active); under `C[CH2][Pb]([CH2]C)([CH2]C)[O]C(=O)COC`, -37.7% (active).
Next, `COc1ccc(OC)c(/C=C(/C)[N+](=O)[O-])c1`: 0.523% (active).

These data come from PubChem BioAssay (NCI).
